Measured values: PubChem BioAssay
The source made the active and inactive calls.

experiment: CREB reporter modulators without forskolin, primary screen, cell-based, PC12, CRE-LacZ reporter, unstimulated (AID 1145); conditions: no forskolin, luminescence, 4.5 h, higher = more signal, called active from +8 up or from −8 down

z-score, inactive:
O=C1O[C@@H](c2ccccc2)[C@@H](c2ccccc2)N2[C@@H](c3ccccc3OCCO)[C@]3(C(=O)Nc4ccccc43)[C@@H](C(=O)NC[C@H](O)c3ccccc3)[C@H]12 0.209
COCCOC(=O)N1C(=O)[C@@]2(c3cc(C#CC4=CCCCC4)ccc31)[C@H](c1ccccc1OCCO)N1[C@H](c3ccccc3)[C@H](c3ccccc3)OC(=O)[C@H]1[C@@H]2C(=O)N1CCc2cc(OC)c(OC)cc2C1 1.03
Cc1ccc(S[C@]2(C(=O)NC3CC3)CC(=O)N(Cc3ccccc3Cl)[C@@H]2c2ccc(CO)cc2I)cc1 0.145
CC(C)CN1C(=O)[C@@]2(Cc3ccccc31)c1ccccc1C(=O)N(Cc1ccccc1C(F)(F)F)[C@H]2c1ccc(CO)cc1 0.0655
CCCN1C(=O)[C@]2(Cc3ccccc3)N=C(c3ccc(OCCCO)cc3)O[C@@H]2c2ccccc21 1.04
C[C@]1(C(=O)NC2CC2)c2ccccc2C(=O)N(Cc2ccc(OC(F)(F)F)cc2)[C@H]1c1ccc(CO)cc1 1.64
NC(=O)NCC#Cc1ccc2c(c1)[C@]1(C(=O)N2)[C@H](C(=O)O)[C@H]2C(=O)O[C@H](c3ccccc3)[C@H](c3ccccc3)N2[C@@H]1c1ccccc1OCCO 0.0384
Cc1ccc(S[C@]2(C(=O)NCCN3CCOCC3)CC(=O)N(Cc3ccccc3C(F)(F)F)[C@@H]2c2ccc(CO)cc2I)cc1 0.299
Cc1ccc(S[C@]2(C(=O)NCc3ccccc3)CC(=O)N(C(C)C)[C@@H]2c2ccc(CO)cc2I)cc1 0.208
